Reference: PubChem BioAssay AID1159580 (chemical genetic matrix, 2015)
Screen size: about 5,500 compounds; about 2,000 (36%) were called active. Inconclusive results (about 18%) are left out. Rule as the data show it: active = normalized growth mostly below about 0.91 (no sharp cut-off); inconclusive = no clear call, values can overlap the other calls; inactive = mostly above about 0.92. The list shows a part of the results.

Assay: chemical genetic growth profiling, strain panel (AID 1159580);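 also: tested at 20 µM; growth read once vehicle control cultures reached saturation at 30 °C; 1 = growth at the plate median or of vehicle wells; lower values mean less growth of the strain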
Details: growth OD

Measured: normalized growth

Nc1c2ccccc2nc2ccccc12 (tested in a mixture with another compound)
inactive: S. cerevisiae deletion strains, locus YKL068W, active compounds read low 0.969 | S. cerevisiae deletion strains, locus YKR026C, strain gcn3, active compounds read low 0.957 | S. cerevisiae deletion strains, locus YKR091W, strain srl3, active compounds read low 0.95 | S. cerevisiae deletion strains, locus YLR102C, strain apc9, active compounds read low 0.943 | S. cerevisiae deletion strains, locus YLR342W, strain FKS1, active compounds read low 0.945 | S. cerevisiae deletion strains, locus YLR357W, strain rsc2, active compounds read low 1.11 | S. cerevisiae deletion strains, locus YLR371W, strain rom2, active compounds read low 0.98 | S. cerevisiae deletion strains, locus YLR384C, strain iki3, active compounds read low 0.932 | S. cerevisiae deletion strains, locus YMR125W, strain sto1, active compounds read low 0.963 | S. cerevisiae deletion strains, locus YMR231W, strain pep5, active compounds read low 0.94 | S. cerevisiae deletion strains, locus YMR307W, strain GAS1, active compounds read low 0.806 | S. cerevisiae deletion strains, locus YNL071W, strain lat1, active compounds read low 0.958 | S. cerevisiae deletion strains, locus YNL322C, strain KRE1 (second series), active compounds read low 0.981 | S. cerevisiae deletion strains, locus YOR316C, strain cot1, active compounds read low 0.938 | S. cerevisiae deletion strains, locus YPL241C, strain CIN2, active compounds read low 0.935 | S. cerevisiae deletion strains, locus YPR141C, strain kar3, active compounds read low 1 | S. cerevisiae deletion strains, locus YPR163C, strain tif3, active compounds read low 0.964
active: S. cerevisiae deletion strains, locus YKL009W, strain mrt4, active compounds read low 0.811 | S. cerevisiae deletion strains, locus YKL085W, strain MDH1 (second series), active compounds read low 0.899 | S. cerevisiae deletion strains, locus YKL085W, strain MDH1, active compounds read low 0.899 | S. cerevisiae deletion strains, locus YKL160W, strain elf1, active compounds read low 0.597 | S. cerevisiae deletion strains, locus YKL190W, strain CNB1, active compounds read low 0.717 | S. cerevisiae deletion strains, locus YKR001C, strain vps1, active compounds read low 0.292 | S. cerevisiae deletion strains, locus YLL001W, strain dnm1, active compounds read low 0.603 | S. cerevisiae deletion strains, locus YLL026W, active compounds read low 0.707 | S. cerevisiae deletion strains, locus YLL041C, strain sdh2, active compounds read low 0.897 | S. cerevisiae deletion strains, locus YLR027C, strain aat2, active compounds read low 0.604 | S. cerevisiae deletion strains, locus YLR039C, strain RIC1, active compounds read low 0.601 | S. cerevisiae deletion strains, locus YLR058C, strain SHM2, active compounds read low 0.538 | S. cerevisiae deletion strains, locus YLR113W, strain HOG1, active compounds read low 0.506 | S. cerevisiae deletion strains, locus YLR221C, strain rsa3, active compounds read low 0.634 | S. cerevisiae deletion strains, locus YLR258W, strain gsy2, active compounds read low 0.603 | S. cerevisiae deletion strains, locus YLR262C, strain YPT6 (second series), active compounds read low 0.573 | S. cerevisiae deletion strains, locus YLR262C, strain YPT6, active compounds read low 0.604 | S. cerevisiae deletion strains, locus YLR268W, strain sec22, active compounds read low 0.622 | S. cerevisiae deletion strains, locus YLR320W, strain mms22, active compounds read low 0.507 | S. cerevisiae deletion strains, locus YLR330W, strain CHS5, active compounds read low 0.826 | S. cerevisiae deletion strains, locus YLR342W, strain FKS1 (second series), active compounds read low 0.662 | S. cerevisiae deletion strains, locus YLR370C, strain arc18, active compounds read low 0.803 | S. cerevisiae deletion strains, locus YLR418C, strain cdc73, active compounds read low 0.723 | S. cerevisiae deletion strains, locus YML016C, strain PPZ1, active compounds read low 0.714 | S. cerevisiae deletion strains, locus YML032C, strain rad52, active compounds read low 0.37 | S. cerevisiae deletion strains, locus YML120C, strain ndi1, active compounds read low 0.439 | S. cerevisiae deletion strains, locus YML124C, strain tub3, active compounds read low 0.84 | S. cerevisiae deletion strains, locus YMR058W, strain fet3, active compounds read low 0.69 | S. cerevisiae deletion strains, locus YMR078C, strain ctf18, active compounds read low 0.642 | S. cerevisiae deletion strains, locus YMR129W, active compounds read low 0.844 | S. cerevisiae deletion strains, locus YMR205C, strain PFK2, active compounds read low 0.669 | S. cerevisiae deletion strains, locus YMR223W, strain ubp8, active compounds read low 0.579 | S. cerevisiae deletion strains, locus YMR263W, strain SAP30, active compounds read low 0.746 | S. cerevisiae deletion strains, locus YNL067W, strain RPL9B, active compounds read low 0.477 | S. cerevisiae deletion strains, locus YNL128W, strain TEP1, active compounds read low 0.76 | S. cerevisiae deletion strains, locus YNL153C, strain GIM3, active compounds read low 0.701 | S. cerevisiae deletion strains, locus YNL183C, strain NPR1, active compounds read low 0.483 | S. cerevisiae deletion strains, locus YNL209W, strain ssb2, active compounds read low 0.729 | S. cerevisiae deletion strains, locus YNL233W, strain BNI4, active compounds read low 0.707 | S. cerevisiae deletion strains, locus YNL248C, strain rpa49, active compounds read low 0.599 | S. cerevisiae deletion strains, locus YNL250W, strain rad50, active compounds read low 0.782 | S. cerevisiae deletion strains, locus YNL271C, strain bni1, active compounds read low 0.891 | S. cerevisiae deletion strains, locus YNL298W, strain CLA4, active compounds read low 0.858 | S. cerevisiae deletion strains, locus YNL307C, strain MCK1, active compounds read low 0.439 | S. cerevisiae deletion strains, locus YNL322C, strain KRE1, active compounds read low 0.771 | S. cerevisiae deletion strains, locus YNR049C, strain mso1, active compounds read low 0.899 | S. cerevisiae deletion strains, locus YNR052C, strain pop2, active compounds read low 0.732 | S. cerevisiae deletion strains, locus YOL006C, strain TOP1, active compounds read low 0.475 | S. cerevisiae deletion strains, locus YOL012C, strain htz1 2.2 [resistant] | S. cerevisiae deletion strains, locus YOL147C, strain pex11, active compounds read low 0.832 | S. cerevisiae deletion strains, locus YOR001W, strain rrp6, active compounds read low 0.508 | S. cerevisiae deletion strains, locus YOR061W, strain CKA2, active compounds read low 0.744 | S. cerevisiae deletion strains, locus YOR069W, strain VPS5, active compounds read low 0.825 | S. cerevisiae deletion strains, locus YOR070C, strain gyp1, active compounds read low 0.732 | S. cerevisiae deletion strains, locus YOR080W, strain dia2, active compounds read low 0.816 | S. cerevisiae deletion strains, locus YOR083W, strain WHI5, active compounds read low 0.56 | S. cerevisiae deletion strains, locus YOR106W, strain vam3, active compounds read low 0.529 | S. cerevisiae deletion strains, locus YOR136W, strain idh2, active compounds read low 0.866 | S. cerevisiae deletion strains, locus YOR144C, strain elg1, active compounds read low 0.766 | S. cerevisiae deletion strains, locus YOR184W, strain ser1, active compounds read low 0.535 | S. cerevisiae deletion strains, locus YOR231W, strain MKK1, active compounds read low 0.41 | S. cerevisiae deletion strains, locus YOR265W, strain rbl2, active compounds read low 0.851 | S. cerevisiae deletion strains, locus YOR270C, strain vph1, active compounds read low 0.577 | S. cerevisiae deletion strains, locus YOR290C, strain snf2, active compounds read low 0.379 | S. cerevisiae deletion strains, locus YPL051W, strain arl3, active compounds read low 0.628 | S. cerevisiae deletion strains, locus YPL055C, strain LGE1, active compounds read low 0.572 | S. cerevisiae deletion strains, locus YPL078C, strain atp4, active compounds read low 0.727 | S. cerevisiae deletion strains, locus YPL106C, strain sse1, active compounds read low 0.779 | S. cerevisiae deletion strains, locus YPL240C, strain hsp82, active compounds read low 0.618 | S. cerevisiae deletion strains, locus YPL256C, strain CLN2, active compounds read low 0.499 | S. cerevisiae deletion strains, locus YPR119W, strain clb2, active compounds read low 0.85 | S. cerevisiae deletion strains, locus YPR167C, strain met16, active compounds read low 0.699 | S. cerevisiae deletion strains, strain wtn01, active compounds read low 0.549 | S. cerevisiae strains, strain wild type, active compounds read low 0.698
